Data on 23 molecules can be found in PubChem BioAssay (Tox21).

A number with no mark means an inactive call. Results filed as inconclusive are left out. Active and inactive are the calls of the source. Unless noted, the call rests on the fitted dose curve; in most records, active means well fitted curve in the direction sought with a large enough effect in the repeat runs; inconclusive means weak or mixed curves; inactive means no such curve, though single readings can be large; an effect the other way counts as inactive or inconclusive.

Experiment [1] is described as follows: qHTS assay for small molecules that induce genotoxicity in human embryonic kidney cells expressing luciferase-tagged ATAD5 (AID 651632). Further: nearly all actives have a fitted effect of over 15% in size. In short, it runs like this: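 ATAD5-luc HEK293T, 2,000 cells/well; cpd or DMSO pin-transferred; 16 hr, 37C/5% CO2; Amplite 30 min RT; luminescence.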
On the technique in general: In qHTS, concentration-response curves come from the screen itself.

Experiment [2] can be described thus: qHTS assay for small molecule agonists of the p53 signaling pathway - cell viability (AID 651633; calls by dose curve;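 further: p53RE-bla HCT reporter cells with a stable beta-lactamase p53 reporter; series mostly up to about 83 µM; nearly all actives have a fitted effect of over 30% in size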). In short, it runs like this:
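p53RE-bla cells, seeded at 4,000 per well and rested 5 h at 37 C/5% CO2, received compounds in DMSO for 16 h at 37 C. CellTiter-Glo was then added, and luminescence was read after 30 min at room temperature to gauge cytotoxicity.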

A short description of experiment [3]: qHTS assay for small molecules that induce genotoxicity in human embryonic kidney cells expressing luciferase-tagged ATAD5 - cell viability (AID 651634; calls by dose curve; further: nearly all actives have a fitted effect of over 25% in size). Summed up:
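Fluorescence from CellTiter-Fluor, reporting protease activity within live cells, served as the viability read-out. HEK293T cells carrying luciferase-tagged ATAD5 had been treated with compound for 15.5 hr at 37C.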

The nature of experiment [4]: qHTS assay for small molecule disruptors of the mitochondrial membrane potential - cell viability (AID 720634; calls by dose curve;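 further: human HepG2 liver cancer cells; series mostly up to about 83 µM; nearly all actives have a fitted effect of over 20% in size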). In short, it runs like this:
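Cells: HepG2, 2,000/well, attached overnight. Compound 1 hr, 37 C/5% CO2. +m-MPI dye, +CellTiter-Glo 30 min RT. Readout: luminescence (ATP).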

Experiment [5] in a line: qHTS assay to test for compound auto fluorescence at 590 nm (red) in HepG2 cells (AID 720674). In short, it runs like this:
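Compound auto-fluorescence is scored relative to Rose Bengal sodium, measured at 540/590 nm in live HepG2 cultures after 1 hr compound contact (37 C, 5% CO2).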

A short description of experiment [6]: qHTS assay to test for compound auto fluorescence at 535 nm (green) in HepG2 cells (AID 720675).
Experiment [7] is described as follows: qHTS assay to test for compound auto fluorescence at 460 nm (blue) in HEK293 cells (AID 720678). In short, it runs like this:
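Auto fluorescence in the blue band was quantified as triamterene equivalency. HEK293 cells were seeded at 2,000/well, dosed after a 4-5 hr attachment, and kept overnight at 37C before the 405/460 nm reading.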

A short description of experiment [8]: qHTS assay to test for compound auto fluorescence at 590 nm (red) in HEK293 cells (AID 720679). Summed up:
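Autofluorescence equivalency to Rose Bengal sodium, 540/590nm, in HEK293 cells exposed overnight to 23 nL compound per well.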

Experiment [9] can be described thus: qHTS assay for small molecule agonists of the p53 signaling pathway (AID 651631; calls by dose curve; further: nearly all actives have a fitted effect of over 15% in size). Summed up: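 HCT-116 cells carrying a beta-lactamase reporter under p53 response elements were dosed with compound for 16 h at 37 °C. LiveBLAzer B/G FRET substrate was then added for 2 h at room temperature, and fluorescence intensity was read to detect pathway agonism.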
Experiment [10] is described as follows: qHTS assay for small molecule disruptors of the mitochondrial membrane potential (AID 720635). Further: potency means the concentration at half of the fitted maximal effect. In short, it runs like this:
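HepG2 cells (2,000/well) attached overnight at 37C, then took compound for 1 hr at 37C, 5% CO2. Mito-MPS dye was added for 30 min; fluorescence was read at 490/535 nm (monomers) and 540/590 nm (aggregates).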
On the % scale 0 is the no-effect control and ±100 the full control effect.

Turning to `CCCCN1C(=O)c2ccccc2C1=O`, the Potency result in experiment [1] was “inactive”. For the same molecule, the outcome in experiment [2], in experiment [3], in experiment [4], in experiment [5], in experiment [6] and in [7] was inactive. In addition, the outcome in experiment [8] was inactive.
With `O=c1c(O)c(O)c1=O`, the Potency entry in [9] and in experiment [10] was “inactive” in each case. The result in [3], in [5], in [6], in experiment [7] and in [8] was inactive.
As to `CCCCCCCCS(=O)(=O)O`, the Potency entry in experiment [1] and in experiment [10] was “inactive” in each case. In addition, the result in experiment [2], in experiment [3], in [4], in [5], in [6] and in experiment [7] was inactive. In [8], the result was inactive.
Turning to `CC(=O)Nc1ccc(OCCOCCOc2ccc(NC(C)=O)cc2)cc1`, the Potency entry in experiment [1] and in [10] was “inactive” each time. For the same molecule, the outcome in [2], in [3], in [4], in experiment [5], in [6] and in [7] was inactive. Further, the result in experiment [8] was inactive.
For `C=CCN(CC=C)CC=C`, in experiment [1], the Potency entry is “inactive”. For the same molecule, the molecule was classed as inactive in experiment [2], in experiment [3], in experiment [4], in experiment [5], in experiment [6] and in experiment [7]. For the same molecule, the molecule was called inactive in experiment [8].
With `N=C(N)N`, the Potency entry in experiment [9], in experiment [1] and in experiment [10] was “inactive” in each case. In addition, the outcome in [5], in experiment [6], in [7] and in [8] was inactive.
For `COC(=O)C(c1ccccc1Cl)N1CCc2sccc2C1` (configuration not stated), the Potency result in experiment [9], in experiment [1] and in experiment [10] was “inactive” throughout. In addition, the outcome in experiment [5], in [6] and in experiment [8] was inactive.
With `Cc1ccc2ccccc2n1`, the Potency result in experiment [9] and in experiment [10] was “inactive” in each case. Also, the outcome in [2], in experiment [3], in experiment [4], in experiment [5], in [6] and in experiment [7] was inactive. Moreover, the outcome in [8] was inactive.
With `CC(C)(C)C(=O)CCc1ccc(Cl)cc1`, the Potency result in [1] and in [10] was “inactive” each time. For the same molecule, the result in [2], in [3], in experiment [4], in experiment [5], in experiment [6] and in experiment [7] was inactive. The call in [8] was inactive.
Turning to `Cc1ccc(OC(=O)CC(C)C)cc1`, the Potency result in [1] and in experiment [10] was “inactive” throughout. Also, the outcome in [2], in experiment [3], in experiment [4], in experiment [5], in [6] and in experiment [8] was inactive.
With `Cc1ccccc1OCC(=O)O`, the Potency result in experiment [1] is “inactive”. Besides, the molecule was classed as inactive in experiment [2], in [3], in experiment [4], in experiment [5], in [6] and in experiment [7]. The outcome in experiment [8] was inactive.
Consider `CCC(=O)OCCOc1ccccc1`, for which, in experiment [1], the Potency result was “inactive”. Further, the call in experiment [2], in experiment [5], in [6] and in experiment [8] was inactive.
`CC(=O)OCC(=O)[C@@]1(O)CC[C@H]2[C@@H]3CCC4=CC(=O)C=C[C@]4(C)[C@H]3[C@@H](O)C[C@@]21C`: the Potency entry in [1] was “inactive”. In addition, the molecule was called inactive in [2], in experiment [4], in experiment [5], in experiment [6], in experiment [7] and in [8].
`COC(=O)N/N=C/c1c[n+]([O-])c2ccccc2[n+]1[O-]`: the Potency result in [1] and in experiment [10] was “inactive” each time. Further, the molecule was classed as inactive in experiment [3], in experiment [4], in experiment [5], in experiment [6] and in [8].
In the case of `CC(C)C(C)C`, the Potency result in experiment [1] was “inactive”. In addition, the call in [3], in experiment [5], in experiment [6] and in [8] was inactive.
As for `CNC(C)=O`, the Potency entry in [1] is “inactive”. The call in [5], in experiment [6], in [7] and in experiment [8] was inactive.
For the molecule `CCOC(=O)c1ccc(N(C)C)cc1`, in [1], the Potency result was “inactive”. Moreover, the molecule was called inactive in experiment [2], in experiment [4], in [5], in experiment [6], in [7] and in experiment [8].
For `CC(C)OCCO`, the Potency entry in experiment [1] and in experiment [10] was “inactive” throughout. Besides, the outcome in [3], in experiment [5], in experiment [6], in experiment [7] and in [8] was inactive.
As to `c1cc2ccc3ccc4ccc5cccc6c(c1)c2c3c4c56`, the activation in [1] is 2.87% [at 3.63 µM]. Further, the activity change, negative = cytotoxicity in experiment [2] is 10.5% [at 3.63 µM]; in experiment [4], 7.58% [at 3.63 µM]. Further, the ratio activity, negative = MMP loss in experiment [10] is 16.7% [at 3.63 µM]. Moreover, the fluorescence, relative to Rose Bengal in experiment [5] was 0.113% [at 3.72 µM]. The fluorescence, % of fluorescein control in experiment [6] is 0.0742% [at 3.72 µM]. Moreover, in [7], the fluorescence, % of triamterene was 1.23% [at 3.72 µM]. The fluorescence, % of fluorescent control in experiment [8] is 0.132% [at 3.72 µM].
For the molecule `O=C(O)Cc1c(Cl)ccc(Cl)c1Cl`, the Potency result in experiment [1] was “inactive”. In addition, the outcome in [2], in experiment [4], in experiment [5], in [6], in experiment [7] and in experiment [8] was inactive.
Regarding `O=S(=O)(O)c1cc(I)c(O)c2ncccc12`, the Potency result in experiment [1] and in [10] was “inactive” in each case. In addition, the molecule was called inactive in experiment [2], in experiment [4], in experiment [5], in [6], in experiment [7] and in experiment [8].
On to `CCOc1ccccc1OCCN[C@H](C)Cc1ccc(OC)c(S(N)(=O)=O)c1`, for which the Potency entry in [1] was “inactive”. Moreover, the molecule was called inactive in experiment [3], in experiment [5], in experiment [6], in experiment [7] and in [8]. The Potency in experiment [10] was 24.8 µM (active).
Regarding `CN(C)c1ccncc1`, the outcome in experiment [2], in experiment [5], in experiment [6], in [7] and in [8] was inactive. Also, the Potency result in [10] is “inactive”.
